Laboratory results: PubChem BioAssay (NCI)
The panel holds about 83,000 compounds, 20% with a hit somewhere; the sample as a whole holds those more often.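 A percent growth of 40 corresponds to 60% growth inhibition; 0 means no net growth; -100 means all cells died. Active threshold: below 10.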 Values without a mark were called inactive. Activity calls are given as the source filed them.

Key:
Assay in all cases: NCI-60 one-dose screen, 48 h (100 = growth as untreated, 0 = no growth, -100 = all killed)
Conditions in all cases: 10 µM unless noted
T-47D breast = test system: T-47D breast
BT-549 breast = test system: BT-549 breast
MDA-MB-435 melanoma = test system: MDA-MB-435 melanoma
SW-620 colon = test system: SW-620 colon
MCF7 breast = test system: MCF7 breast
HCT-116 colon = test system: HCT-116 colon
HCC-2998 colon = test system: HCC-2998 colon
KM12 colon = test system: KM12 colon

| SMILES | growth (T-47D breast) | growth (BT-549 breast) | growth (MDA-MB-435 melanoma) | growth (SW-620 colon) | growth (MCF7 breast) | growth (HCT-116 colon) | growth (HCC-2998 colon) | growth (KM12 colon) |
| --- | --- | --- | --- | --- | --- | --- | --- | --- |
| CC(c1ccc(-n2cccn2)cc1)c1cnc(N2CCc3ccc(C(N)=O)cc3C2)s1 (configuration not stated) | 2.07% (active) | 12% | 40.4% | 97.3% | 37% | 40.6% | 80.9% | 68.2% |
| c1ccc(-c2oc3ccccc3c2-c2ccccc2)cc1 | 75.7% | 106% | 99.5% | 105% | 115% | 98.5% | 111% | 104% |
| CNCCNc1nc2ccccc2c2c(=O)c3cc(F)ccc3oc12 | 96.1% | 69.9% | 76.5% | 33.6% | 45.2% | 27.2% | 71.2% | 41.8% |
| CCCCCCCCc1cc[n+](CC(=O)c2ccc(Br)cc2)cc1 | -16.6% (active) | 77.8% | -15.1% (active) | -33.7% (active) | -74% (active) | -43.1% (active) | -67.4% (active) | -56.8% (active) |
| Clc1ccc(-c2nnc(-c3ccco3)o2)cc1 | 99.2% | 101% | 89.7% | 99.5% | 95.2% | 87.3% | 94.4% | 106% |
| CC(=O)Nc1ccc2c(c1)Cc1c(F)cccc1-2 | 76.6% | 109% | 107% | 102% | 35.9% | 108% | 94.2% | 91.5% |
| CCCNCC(=O)Nc1ccc(C(=O)OC(C)(C)CC)cc1 | 103% | 77.4% | 113% | 105% | 103% | 84.1% | 99.9% | 104% |
| COc1cc2c(cc1OC)-c1ccc3cc4c(cc3c1N(CCCN1CCCCC1)C2)OCO4 | 59.2% | 40.7% | 69.6% | 38% | 46.3% | 24.6% | 80.9% | 48.5% |
| CC/C=C/[C@@H]1C=C[C@@H]2CCC[C@H]2[C@@H]1CC[C@H](O)[C@H](C)N | -45.4% (active) | 85.9% | -89.3% (active) | -67.2% (active) | -85.8% (active) | -76.2% (active) | -88.6% (active) | -85.1% (active) |
| CCN(CC)CCCNC(=O)c1ccc(N)cc1 | 102% | 102% | 108% | 97.8% | 95.1% | 94.8% | 126% | 107% |
| c1ccc2[nH]c(SSc3nc4ncncc4[nH]3)nc2c1 | 46.5% | 46.7% | 19.7% | 36.3% | 9.76% (active) | 20.8% | 18.2% | 15.1% |
| O=C1CSC(c2ccccc2)N1c1ccccc1 (configuration not stated) | 103% | 103% | 108% | 94.5% | 96.6% | 99.9% | 115% | 98.4% |
| Cc1ccccc1NC(=O)CN(C)C | 95.6% | 106% | 108% | 108% | 97.4% | 101% | 116% | 107% |
| Clc1ccc(/C=N\N=c2\scc(-c3ccc(Cl)cc3)n2/N=C/c2ccc(Cl)cc2)cc1 | 96.1% | 107% | 103% | 99.9% | 93.6% | 90% | 104% | 105% |
| O[C@H]1CO[C@H]2[C@@H]1OC[C@@H]2Oc1ccc(Nc2ccnc(Nc3ccc(O[C@H]4CO[C@H]5[C@@H]4OC[C@@H]5O)c(Cl)c3)n2)cc1Cl | 2.36% (active) | 22.1% | 22.7% | 19.5% | 14.6% | 9.14% (active) | 17.1% | 6.62% (active) |
| O=C1Nc2ccccc2/C1=N/N=C/c1ccc(OC2OC(CO)C(O)C(O)C2O)cc1 (configuration not stated) | 105% | 109% | 106% | 101% | 103% | 107% | 115% | 110% |
| [2H]c1nc(Nc2ncc(F)c(-c3cc(F)c4nc(C)n(C(C)C)c4c3)n2)c([2H])c([2H])c1CN1CCN(C([2H])([2H])C([2H])([2H])[2H])CC1 | 54.6% | 51.3% | 51.7% | 43.5% | 30.3% | 26.1% | 82.4% | 40.5% |
| O=C(/C=C/C12c3ccccc3C(c3ccccc31)C1C(=O)N(c3ccccc3)C(=O)C12)c1ccccc1 (configuration not stated) | 40.7% | -2.69% (active) | -1.64% (active) | 1.65% (active) | 14.7% | -57.7% (active) | -65% (active) | -41.3% (active) |
| CN(C)c1ccc(/C=C2\C=C(c3ccccc3)N(CCc3ccccc3)C2=O)cc1 | 82.3% | 71.3% | 95.3% | 61.4% | 60% | 42.2% | 75.5% | 89.8% |
| CC(C)c1ccc(NC(=O)Cc2ccc(Nc3ncnc4cc(-c5cnn(CCN(C)C)c5)ccc34)cc2)cc1 | -37.1% [30 µM] (active) | -15.3% [30 µM] (active) | -85.4% [30 µM] (active) | -82.6% [30 µM] (active) | -49.1% [30 µM] (active) | -19.7% [30 µM] (active) | -79.6% [30 µM] (active) | -86.4% [30 µM] (active) |
| CCN(CC)CCOC(=O)N1c2ccccc2Sc2ccccc21 | 94% | 92.1% | 98.7% | 94.4% | 99.5% | 81.7% | 102% | 99.3% |
| NC(N)=N/N=C/c1ccc(Br)cc1 | -26.9% (active) | 92.3% | -33.1% (active) | 16.8% | 4.98% (active) | -26.3% (active) | 56.7% | 18.3% |
| O=C(NCCN1CCC(O)CC1)c1cc2c(o1)C(=O)c1ccccc1C2=O | -44.6% (active) | -94.4% (active) | -91.8% (active) | -78.3% (active) | -69.7% (active) | -81.5% (active) | -92.9% (active) | -89.3% (active) |
| N[C@H]1CCC[C@@H]1NCCCCN1C(=O)c2cccc3cccc(c23)C1=O | 82.6% | 74.1% | 89.5% | 30% | 52.8% | 32% | 53.9% | 48.4% |
| COc1cc2c(cc1OC)-c1ccc3cc4c(cc3c1N(CCN1CCCC1)C2)OCO4 | -28.3% (active) | 21.8% | 56.4% | -40.1% (active) | -6.8% (active) | -84.5% (active) | 15.7% | 16.7% |
| CCCCCCCC/C=C/CCCCCCCC1=NCC[N+]1(CCO)CCO | 90.5% | 98.7% | 65.1% | 71.4% | 66.5% | 59.8% | 72% | 40.4% |
| NC(=O)c1c(NC(=O)c2ccccn2)sc2c1CCC(=O)C2 | 5.3% (active) | 5.57% (active) | 21.3% | 14.7% | 39.1% | 9.08% (active) | 81% | 6.82% (active) |
| Cc1ccc2c(n1)C(=O)C(Oc1ccc(F)cc1)=CC2=O | 40% | 85.4% | 101% | 84.7% | 81.1% | 90.8% | 108% | 101% |
| CN(C)CCn1cc(-c2ccc3c(Nc4ccc(CC(=O)Nc5cccc(F)c5)cc4)ncnc3c2)cn1 | -39.7% [30 µM] (active) | -9.36% [30 µM] (active) | -71.7% [30 µM] (active) | -64.2% [30 µM] (active) | -56.9% [30 µM] (active) | -11.9% [30 µM] (active) | -91.5% [30 µM] (active) | -83.6% [30 µM] (active) |
